Columns and labels:
Assay type in all cases: functional
[1] = test system: Plasmodium falciparum; test: GSK_TCMDC: Inhibition of Plasmodium falciparum 3D7 in whole red blood cells, using parasite LDH activity as an index of growth. Test compounds present at 2uM
[2] = test system: Plasmodium falciparum; test: GSK_TCMDC: Inhibition of Plasmodium falciparum Dd2 in whole red blood cells, using parasite LDH activity as an index of growth. Test compounds present at 2uM
[3] = test system: HepG2; test: GSK_TCMDC: Percent inhibition of human HepG2 cell line. Test compounds present at 10uM.

SMILES | Inhibition [1] [%] | Inhibition [2] [%] | Inhibition [3] [%]
CN1CCC(NCc2cccc(-c3ccc(S(=O)(=O)NCCc4ccccn4)c(F)c3)c2)CC1.O=C(O)C(F)(F)F | 98 | 26 | 11
Cc1cccc(CN2CCCN(Cc3cccc(C(=O)Nc4ccc(C(C)(C)C)cc4)c3)CC2)c1.O=C(O)C(F)(F)F | 89 | 40 | 98
Cc1cccc(Cl)c1S(=O)(=O)Nc1cccc(CCN2CCC(N3CCCCC3)CC2)c1 | 91 | 18 | 34
CN(C)CCCOc1ccc(CN2CC[C@H](NC(=O)c3ccc(Cl)c(Cl)c3)C2)cc1Cl.O=C(O)C(F)(F)F | 100 | 35 | 65
Cc1cc(N[C@@H](Cc2ccccc2)C(=O)NCc2cccc(F)c2)nc(NCCc2cccs2)n1.O=C(O)C(F)(F)F | 99 | 22 | 9
Clc1ccc(/N=C(/NCCCCCCCN/C(=N\c2ccc(Cl)cc2)Nc2ccc(Cl)cc2)Nc2ccc(Cl)cc2)cc1 | 100 | 99 | 100
Fc1ccc(-c2cncc(-c3ccc(F)cc3)n2)cc1 | 99 | 94 | 7
O=c1cc(NCCCNCc2ccc3c(c2)OC(F)(F)O3)[nH]c2ccccc12 | 100 | 94 | 0
CC(C)(C)NC(=O)COC(=O)c1c2c(nc3ccccc13)C(=Cc1ccc3c(c1)OCO3)CCC2 | 90 | 82 | 7
COc1ccc(NC(=O)NC2CCN(c3ccnc4ccccc34)C2)cc1.O=C(O)C(F)(F)F (stereo not given) | 94 | 0 | 3
